The target of test [1] is T1, Tyrosine-protein kinase ITK/TSK (Homo sapiens) (UniProt Q08881).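 Also: values are mean percent inhibition of ITK from the GSK PKIS screen.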
T1 sequence (whole entry): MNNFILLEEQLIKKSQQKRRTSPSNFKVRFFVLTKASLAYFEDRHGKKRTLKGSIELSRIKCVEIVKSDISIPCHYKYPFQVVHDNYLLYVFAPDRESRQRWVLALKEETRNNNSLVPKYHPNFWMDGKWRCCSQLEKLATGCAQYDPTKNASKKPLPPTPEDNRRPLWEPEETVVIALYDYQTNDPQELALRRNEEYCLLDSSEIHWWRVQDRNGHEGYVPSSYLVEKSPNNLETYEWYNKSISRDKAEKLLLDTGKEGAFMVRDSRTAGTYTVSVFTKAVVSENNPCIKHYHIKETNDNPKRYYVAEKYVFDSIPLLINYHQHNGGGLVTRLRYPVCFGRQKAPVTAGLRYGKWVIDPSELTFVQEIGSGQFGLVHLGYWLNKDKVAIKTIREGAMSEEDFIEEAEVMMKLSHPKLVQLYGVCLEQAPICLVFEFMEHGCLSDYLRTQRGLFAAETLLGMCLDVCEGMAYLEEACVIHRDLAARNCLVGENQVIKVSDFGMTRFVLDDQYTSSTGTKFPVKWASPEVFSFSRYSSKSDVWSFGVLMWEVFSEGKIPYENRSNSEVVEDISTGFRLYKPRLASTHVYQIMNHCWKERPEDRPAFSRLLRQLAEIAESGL
The conditions noted are these: at 1 µM.

Test [2] deals with Tyrosine-protein kinase JAK1 (Homo sapiens) (UniProt P23458). Conditions: at 0.1 µM.
Tyrosine-protein kinase JAK1 (Homo sapiens), sequence (P23458 whole entry): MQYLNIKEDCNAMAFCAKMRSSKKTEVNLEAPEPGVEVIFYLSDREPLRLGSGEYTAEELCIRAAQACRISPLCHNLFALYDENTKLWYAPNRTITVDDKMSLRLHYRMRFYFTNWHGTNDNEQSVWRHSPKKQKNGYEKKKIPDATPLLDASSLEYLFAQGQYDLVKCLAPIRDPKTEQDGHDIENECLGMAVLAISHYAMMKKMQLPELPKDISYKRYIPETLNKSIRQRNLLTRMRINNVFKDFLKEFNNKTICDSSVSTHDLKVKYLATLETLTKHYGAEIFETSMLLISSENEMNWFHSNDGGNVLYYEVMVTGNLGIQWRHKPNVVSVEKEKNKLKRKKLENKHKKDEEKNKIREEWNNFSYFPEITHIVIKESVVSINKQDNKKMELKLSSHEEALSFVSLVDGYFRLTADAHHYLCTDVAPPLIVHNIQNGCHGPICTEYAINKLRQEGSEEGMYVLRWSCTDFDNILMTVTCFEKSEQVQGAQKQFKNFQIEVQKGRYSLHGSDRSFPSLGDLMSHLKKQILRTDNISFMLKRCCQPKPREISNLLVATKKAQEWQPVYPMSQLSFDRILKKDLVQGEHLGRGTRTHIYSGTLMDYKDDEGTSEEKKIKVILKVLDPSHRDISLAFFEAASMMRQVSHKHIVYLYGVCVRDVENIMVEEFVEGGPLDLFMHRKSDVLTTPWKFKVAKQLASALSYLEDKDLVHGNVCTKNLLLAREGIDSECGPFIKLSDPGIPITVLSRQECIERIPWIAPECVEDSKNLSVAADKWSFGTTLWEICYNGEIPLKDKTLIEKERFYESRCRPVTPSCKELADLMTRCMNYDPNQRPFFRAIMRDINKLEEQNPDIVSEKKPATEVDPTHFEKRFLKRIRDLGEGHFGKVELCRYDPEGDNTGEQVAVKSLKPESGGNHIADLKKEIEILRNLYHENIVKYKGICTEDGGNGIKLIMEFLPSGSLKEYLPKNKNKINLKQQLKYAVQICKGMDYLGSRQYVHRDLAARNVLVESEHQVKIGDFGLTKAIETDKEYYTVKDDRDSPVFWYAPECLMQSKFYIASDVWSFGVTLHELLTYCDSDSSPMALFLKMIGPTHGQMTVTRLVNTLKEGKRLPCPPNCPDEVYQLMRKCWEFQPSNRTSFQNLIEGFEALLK
For test [3] the target is unchanged. The conditions noted are these: at 1 µM.
Test [4] deals with Tyrosine-protein kinase JAK2 (Homo sapiens) (UniProt O60674). Conditions: at 0.1 µM.
The target is the same in test [5]. The conditions noted are these: at 1 µM.
The target in test [6] is T2, Tyrosine-protein kinase JAK3 (Homo sapiens) (UniProt P52333).
T2 sequence (whole entry): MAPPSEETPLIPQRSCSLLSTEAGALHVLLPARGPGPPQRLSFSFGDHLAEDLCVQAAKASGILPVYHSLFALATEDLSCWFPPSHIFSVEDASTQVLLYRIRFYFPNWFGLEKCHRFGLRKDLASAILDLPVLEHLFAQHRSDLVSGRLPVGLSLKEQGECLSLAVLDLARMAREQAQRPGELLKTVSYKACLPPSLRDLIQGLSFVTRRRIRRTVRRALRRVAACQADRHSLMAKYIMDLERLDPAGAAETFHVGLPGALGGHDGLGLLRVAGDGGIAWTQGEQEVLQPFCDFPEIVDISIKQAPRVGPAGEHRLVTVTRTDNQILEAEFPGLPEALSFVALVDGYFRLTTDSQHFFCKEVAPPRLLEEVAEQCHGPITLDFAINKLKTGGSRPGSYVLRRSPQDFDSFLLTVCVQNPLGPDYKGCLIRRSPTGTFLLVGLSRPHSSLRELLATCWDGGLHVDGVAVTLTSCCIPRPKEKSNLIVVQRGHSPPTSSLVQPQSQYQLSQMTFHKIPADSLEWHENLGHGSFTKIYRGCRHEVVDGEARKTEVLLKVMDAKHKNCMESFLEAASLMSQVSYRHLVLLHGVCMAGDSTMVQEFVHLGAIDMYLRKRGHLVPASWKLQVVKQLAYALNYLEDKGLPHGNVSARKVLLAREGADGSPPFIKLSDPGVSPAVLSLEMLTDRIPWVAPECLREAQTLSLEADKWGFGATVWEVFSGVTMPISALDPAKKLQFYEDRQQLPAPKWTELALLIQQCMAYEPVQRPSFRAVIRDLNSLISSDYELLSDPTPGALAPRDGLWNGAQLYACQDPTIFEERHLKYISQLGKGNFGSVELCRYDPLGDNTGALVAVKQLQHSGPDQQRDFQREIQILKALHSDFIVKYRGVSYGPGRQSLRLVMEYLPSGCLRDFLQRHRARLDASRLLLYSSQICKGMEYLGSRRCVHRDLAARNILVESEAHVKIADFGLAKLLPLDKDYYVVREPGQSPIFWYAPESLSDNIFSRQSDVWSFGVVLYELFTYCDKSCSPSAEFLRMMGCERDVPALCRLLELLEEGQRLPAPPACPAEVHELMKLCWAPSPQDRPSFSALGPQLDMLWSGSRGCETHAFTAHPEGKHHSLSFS
Conditions: at 0.1 µM.

Test [7] has as its target T2, Tyrosine-protein kinase JAK3 (Homo sapiens). The conditions noted are these: at 1 µM.
Test [8] concerns the target Vascular endothelial growth factor receptor 2 (Homo sapiens) (UniProt P35968). Conditions: at 0.1 µM.
For test [9] the target is unchanged. Conditions: at 1 µM.
Test [10] concerns the target Mast/stem cell growth factor receptor Kit (Homo sapiens) (UniProt P10721). The conditions noted are these: at 0.1 µM.
Test [11] has the same target. The conditions noted are these: at 1 µM.
In test [12] the test system is Mast/stem cell growth factor receptor Kit (Homo sapiens), P10721 [D816V]. Conditions: at 0.1 µM.
Mast/stem cell growth factor receptor Kit (Homo sapiens), P10721 [D816V], sequence (P10721 whole entry D816V): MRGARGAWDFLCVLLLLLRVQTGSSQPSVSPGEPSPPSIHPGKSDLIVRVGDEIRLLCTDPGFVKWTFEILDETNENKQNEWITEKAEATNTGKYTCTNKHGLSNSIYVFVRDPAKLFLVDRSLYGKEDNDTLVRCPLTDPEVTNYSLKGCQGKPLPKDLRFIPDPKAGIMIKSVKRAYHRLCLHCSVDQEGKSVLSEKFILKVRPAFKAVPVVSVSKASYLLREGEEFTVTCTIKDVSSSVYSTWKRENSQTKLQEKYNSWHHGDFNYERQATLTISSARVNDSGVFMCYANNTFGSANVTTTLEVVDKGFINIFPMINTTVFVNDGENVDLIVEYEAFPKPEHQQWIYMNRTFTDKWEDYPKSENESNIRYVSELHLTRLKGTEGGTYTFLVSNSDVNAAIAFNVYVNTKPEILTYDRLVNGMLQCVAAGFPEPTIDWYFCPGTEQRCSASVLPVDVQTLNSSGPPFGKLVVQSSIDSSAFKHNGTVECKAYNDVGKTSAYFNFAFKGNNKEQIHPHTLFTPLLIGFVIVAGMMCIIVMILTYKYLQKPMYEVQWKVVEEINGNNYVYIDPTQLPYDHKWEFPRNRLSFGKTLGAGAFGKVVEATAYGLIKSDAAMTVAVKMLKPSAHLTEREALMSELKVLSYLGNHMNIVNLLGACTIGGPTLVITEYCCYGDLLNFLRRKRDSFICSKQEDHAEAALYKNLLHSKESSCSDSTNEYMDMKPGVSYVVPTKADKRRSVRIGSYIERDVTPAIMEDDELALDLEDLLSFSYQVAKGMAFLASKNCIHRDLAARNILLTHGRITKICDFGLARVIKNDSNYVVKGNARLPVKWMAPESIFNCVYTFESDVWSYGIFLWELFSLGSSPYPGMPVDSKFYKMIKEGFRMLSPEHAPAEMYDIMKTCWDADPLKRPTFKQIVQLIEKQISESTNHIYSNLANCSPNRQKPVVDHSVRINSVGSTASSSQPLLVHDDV
Test [13] shares this test system. Conditions: at 1 µM.
Test [14] has as its system Mast/stem cell growth factor receptor Kit (Homo sapiens), P10721 [T670I]. Conditions: at 0.1 µM.
Test [15] has the same test system. The conditions noted are these: at 1 µM.
For test [16], the system named is Mast/stem cell growth factor receptor Kit (Homo sapiens), P10721 [V560G]. Conditions: at 0.1 µM.
Mast/stem cell growth factor receptor Kit (Homo sapiens), P10721 [V560G], sequence (P10721 whole entry V560G): as the sequence (P10721 whole entry D816V) above, with V560G, V816D counted along it
Test [17] shares this test system. The conditions noted are these: at 1 µM.
Test [18] has as its target Tyrosine-protein kinase Lck (Homo sapiens) (UniProt P06239). The conditions noted are these: at 0.1 µM.
Test [19] has the same target. The conditions noted are these: at 1 µM.
Test [20] deals with Leukocyte tyrosine kinase receptor (Homo sapiens) (UniProt P29376). Conditions: at 0.1 µM.
Leukocyte tyrosine kinase receptor (Homo sapiens), sequence (P29376 whole entry): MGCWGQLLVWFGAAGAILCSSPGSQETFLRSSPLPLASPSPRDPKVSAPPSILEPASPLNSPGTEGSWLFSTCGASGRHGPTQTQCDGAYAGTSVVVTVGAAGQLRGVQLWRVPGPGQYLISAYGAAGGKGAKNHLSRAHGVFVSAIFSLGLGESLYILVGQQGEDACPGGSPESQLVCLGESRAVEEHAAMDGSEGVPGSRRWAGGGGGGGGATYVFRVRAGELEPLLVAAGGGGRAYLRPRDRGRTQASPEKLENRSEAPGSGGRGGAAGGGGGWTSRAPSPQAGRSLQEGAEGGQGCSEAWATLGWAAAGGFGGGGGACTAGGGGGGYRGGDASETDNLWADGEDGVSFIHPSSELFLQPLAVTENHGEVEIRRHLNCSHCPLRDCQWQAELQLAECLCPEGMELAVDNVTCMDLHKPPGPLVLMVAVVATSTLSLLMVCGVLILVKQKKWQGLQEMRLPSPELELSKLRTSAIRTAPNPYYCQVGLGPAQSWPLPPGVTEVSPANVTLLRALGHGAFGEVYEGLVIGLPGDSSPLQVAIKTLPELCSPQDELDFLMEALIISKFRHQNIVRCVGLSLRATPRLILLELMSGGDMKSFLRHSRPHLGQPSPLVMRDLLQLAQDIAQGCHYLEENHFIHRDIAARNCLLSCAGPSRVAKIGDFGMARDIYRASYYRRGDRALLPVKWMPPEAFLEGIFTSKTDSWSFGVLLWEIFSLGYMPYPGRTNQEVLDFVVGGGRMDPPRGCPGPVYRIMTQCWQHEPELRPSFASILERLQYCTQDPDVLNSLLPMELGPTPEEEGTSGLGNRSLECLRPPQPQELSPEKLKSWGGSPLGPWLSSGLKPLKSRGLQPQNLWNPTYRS

Each structure is given as a SMILES string.

Vascular endothelial growth factor receptor 2 (Homo sapiens), sequence (P35968 whole entry): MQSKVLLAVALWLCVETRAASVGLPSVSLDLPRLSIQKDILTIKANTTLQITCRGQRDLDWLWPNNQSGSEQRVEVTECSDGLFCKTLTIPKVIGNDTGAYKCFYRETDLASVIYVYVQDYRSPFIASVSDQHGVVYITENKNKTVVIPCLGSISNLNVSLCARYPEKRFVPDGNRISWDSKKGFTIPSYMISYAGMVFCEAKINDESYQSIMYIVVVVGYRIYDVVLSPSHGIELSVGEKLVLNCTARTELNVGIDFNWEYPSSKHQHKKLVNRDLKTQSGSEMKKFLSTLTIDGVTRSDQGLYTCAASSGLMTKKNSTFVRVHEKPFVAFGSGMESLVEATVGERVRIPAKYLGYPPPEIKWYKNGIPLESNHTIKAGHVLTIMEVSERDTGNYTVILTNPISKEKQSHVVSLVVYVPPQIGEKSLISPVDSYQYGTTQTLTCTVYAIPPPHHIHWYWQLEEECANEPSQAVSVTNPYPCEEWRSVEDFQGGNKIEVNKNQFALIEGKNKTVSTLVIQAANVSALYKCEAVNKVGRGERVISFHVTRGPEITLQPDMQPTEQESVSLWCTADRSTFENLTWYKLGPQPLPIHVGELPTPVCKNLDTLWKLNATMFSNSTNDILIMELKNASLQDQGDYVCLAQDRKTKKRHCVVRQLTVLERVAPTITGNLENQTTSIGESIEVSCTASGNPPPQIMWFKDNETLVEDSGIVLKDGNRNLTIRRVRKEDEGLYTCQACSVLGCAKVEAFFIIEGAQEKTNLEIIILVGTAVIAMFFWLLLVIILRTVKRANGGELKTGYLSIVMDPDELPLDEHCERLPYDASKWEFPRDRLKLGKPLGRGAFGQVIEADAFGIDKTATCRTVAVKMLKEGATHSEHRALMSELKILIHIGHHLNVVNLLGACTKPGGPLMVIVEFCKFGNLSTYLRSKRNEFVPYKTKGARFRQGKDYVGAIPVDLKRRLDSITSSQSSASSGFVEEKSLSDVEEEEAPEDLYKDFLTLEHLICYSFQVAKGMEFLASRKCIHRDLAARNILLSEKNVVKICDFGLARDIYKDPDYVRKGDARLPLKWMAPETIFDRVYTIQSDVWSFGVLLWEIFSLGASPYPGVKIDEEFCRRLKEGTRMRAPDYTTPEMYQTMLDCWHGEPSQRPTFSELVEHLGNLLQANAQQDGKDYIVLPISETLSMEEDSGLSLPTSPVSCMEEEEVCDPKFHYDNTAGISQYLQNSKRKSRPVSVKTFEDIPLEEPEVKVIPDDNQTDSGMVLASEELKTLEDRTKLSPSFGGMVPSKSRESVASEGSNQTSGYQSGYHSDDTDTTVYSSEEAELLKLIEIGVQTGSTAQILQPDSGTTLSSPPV
Mast/stem cell growth factor receptor Kit (Homo sapiens), P10721 [T670I], sequence (P10721 whole entry T670I): as the sequence (P10721 whole entry D816V) above, with T670I, V816D counted along it
Tyrosine-protein kinase Lck (Homo sapiens), sequence (P06239 2-509 limits assumed): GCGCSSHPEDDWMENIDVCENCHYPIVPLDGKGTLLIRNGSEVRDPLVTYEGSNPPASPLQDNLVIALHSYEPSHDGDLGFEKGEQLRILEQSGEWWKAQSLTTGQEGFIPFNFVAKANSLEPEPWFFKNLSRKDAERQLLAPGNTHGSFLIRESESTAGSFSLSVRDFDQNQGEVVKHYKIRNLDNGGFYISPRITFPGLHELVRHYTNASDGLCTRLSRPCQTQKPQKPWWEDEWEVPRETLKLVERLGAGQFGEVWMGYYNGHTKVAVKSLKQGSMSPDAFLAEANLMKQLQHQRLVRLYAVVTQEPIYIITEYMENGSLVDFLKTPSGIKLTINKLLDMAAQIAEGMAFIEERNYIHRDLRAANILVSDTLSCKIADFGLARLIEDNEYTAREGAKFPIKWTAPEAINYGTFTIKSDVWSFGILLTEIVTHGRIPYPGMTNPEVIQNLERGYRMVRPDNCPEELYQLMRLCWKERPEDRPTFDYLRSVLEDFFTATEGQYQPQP
Mast/stem cell growth factor receptor Kit (Homo sapiens), sequence (P10721 whole entry): as the sequence (P10721 whole entry D816V) above, with V816D counted along it

Turning to `COc1ccc2ncnc(Nc3ccc(OCc4ccccc4)cc3)c2c1`, the inhibition (as a rule, the change of the read-out against control, counted positive when it falls) in [1] was 1.7%; in test [2] it was 1.35%; in test [3], 3.3%; in test [4] it was 1.02%; in [5], 0.06%; in [6] it was 0.27%. Besides, the inhibition is 0.67% in [7]; 1.51% in test [8]; 3% in test [9]; 3.24% in [10]; 9.52% in test [11]; 2.81% in [12]. Also, the inhibition in test [13] was 0.98%; in test [14] it was 0.74%; in [15], 2.49%; in test [16], -1.68%; in [17], 0.69%; in test [18], 1.39%. The values for the inhibition in test [19] and in test [20] were 7.05% and 2.27%, respectively.

As to `CS(=O)(=O)CCNCc1nc(-c2ccc3ncnc(Nc4ccc(OCc5cccc(C(F)(F)F)c5)cc4)c3c2)cs1`, the inhibition in test [1] was 2.53%; in test [2] it was 1.05%; in [3] it was 3.96%; in test [4] it was 1.09%; in test [5], 3.08%; in test [6] it was -0.8%. The inhibition in test [7] is 1.6%; in [8], 2.88%; in test [9], 9.28%; in [10], 1.96%; in [11] it was 12.8%; in test [12], -0.14%. Also, the inhibition in [13] was 1.52%; in test [14], -0.86%; in test [15] it was 3.13%; in test [16], 0.77%; in [17] it was 6.02%; in test [18], 2.25%. In addition, the figures for the inhibition in [19] and in test [20] were 6.83% and 3.1%, respectively.

Turning to `COc1ccc(-c2nn3ncccc3c2-c2ccnc(Nc3cccc(C(F)(F)F)c3)n2)cc1`, the inhibition is 1.39% in test [1]; 2.27% in test [2]; 3.13% in test [3]; 0.53% in [4]; 0.47% in [5]; -3.85% in test [6]. Moreover, the inhibition is -0.01% in [7]; 3.64% in test [8]; 11.1% in test [9]; 3.46% in test [10]; 26.5% in test [11]; 0.93% in [12]. Further, the inhibition in test [13] was 3.05%; in test [14] it was 3.67%; in test [15] it was 4.13%; in [16], -1.16%; in test [17] it was 7.05%; in [18] it was 3.91%. The results for the inhibition in [19] and in test [20] were 20.3% and 2.17%, respectively.

Take `CN(C)CCCn1c(-c2nonc2N)nc2cnccc21`: the inhibition is 0.92% in [1]; 4.69% in test [2]; 6.17% in test [3]; 1.25% in [4]; 0.79% in [5]; -1.68% in [6]. Moreover, the inhibition was -0.27% in test [7]; 4.41% in test [8]; 8.24% in test [9]; 2.22% in test [10]; 3.91% in test [11]; 4.66% in test [12]. Also, the inhibition in [14] was 2.49%; in test [15] it was 0.58%; in test [16], -1.36%; in test [17], -1.19%; in test [18], 2.27%; in test [19], 4.6%. For the same compound, the inhibition in [20] was found to be 3.86%.

In the case of `CN1CCN(C(=O)c2ccc(NC(=O)Nc3ccc(N(C)c4ccnc(Nc5ccc(CS(C)(=O)=O)cc5)n4)cc3)cc2)CC1`, the inhibition in test [1] is 38.7%; in test [2] it was 2.49%; in test [3] it was 20.6%; in test [4] it was 3.54%; in test [5], 49.7%; in test [6] it was -1.34%. For the same compound, the inhibition worked out at 26.2% in [7]; 21.4% in test [8]; 69.2% in [9]; 65.6% in test [10]; 88.5% in test [11]; 1.27% in test [12]. The inhibition in test [13] turned out to be 2.73%; in [14] it was 10.6%; in test [15], 58.7%; in [16] it was 75.1%; in test [17], 93.2%; in [18], 5.01%. Moreover, the figures for the inhibition in test [19] and in test [20] were 23.9% and 2.61%, respectively.

Turning to `N#Cc1c(NC(=O)c2ccccc2F)sc2c1CCCC2`, the inhibition in test [1] is 0.32%; in test [2], 0.4%; in test [3], -1.49%; in test [4], -0.7%; in [5], -1.01%; in [6], -1.04%. Also, the inhibition in test [7] is 2.45%; in test [8], -3.31%; in test [9] it was -0.36%; in [10] it was -4.4%; in test [11] it was -1.43%; in test [12] it was -1.25%. The inhibition in test [13] was -3.62%; in test [14], -0.75%; in test [15] it was 0.26%; in [16] it was 2.34%; in [17] it was 2.89%; in test [18] it was 0.15%. Further, the inhibition in test [19] was 4.08%; in [20], -1.29%.

On to `COc1cc2ncnc(Nc3ccc4c(cnn4Cc4ccccc4)c3)c2cc1OC`, for which the inhibition is 1.9% in [1]; 4.18% in [2]; 2.43% in test [3]; 1.01% in test [4]; 1.11% in [5]; -1.67% in test [6]. Further, the inhibition in [7] was found to be 1.82%; in test [8], 6.63%; in [9], 47.6%; in test [10], 2.37%; in test [11] it was 9.47%; in [12], 1.06%. Further, the inhibition was 2.79% in [13]; 2.31% in test [14]; 2.58% in test [15]; -3.09% in test [16]; 2.41% in test [17]; 19.5% in [18]. The inhibition in test [19] came to 61.1%; in [20], 2.67%.

Values taken from ChEMBL document CHEMBL1961873, “Compounds: GSK PKIS; Assays: Nanosyn kinase panel” (2012).
